# From PMC5540273 (PLoS ONE, 2017)
# Legend:
# Conditions in all cases: concentration: 1 μM, replicates: in singlicate; n = 1
# TESK1 = system: TESK1
# TGFBR1 = system: TGFBR1
# TGFBR2 = system: TGFBR2
# TIE1 = system: TIE1
# TIE2 = system: T1, TIE2
# T1 construct: gene TEK
# TLK1 = system: TLK1
# TLK2 = system: TLK2
# TNIK = system: TNIK
# TNK1 = system: TNK1
# TNK2 = system: TNK2
# TNNI3K = system: TNNI3K
# TRKA = system: T2, TRKA
# T2 construct: gene NTRK1
# TRKB = system: TRKB
# TRKC = system: T3, TRKC
# T3 construct: gene NTRK3
# TRPM6 = system: TRPM6
# TSSK1B = system: TSSK1B
# TSSK3 = system: TSSK3
# TTK = system: TTK
# TXK = system: TXK
# [1] = system: TYK2(JH1domain-catalytic)
# 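Also: KINOMEscan kinase panel screen.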
Compound,%Inh (TESK1) [%],%Inh (TGFBR1) [%],%Inh (TGFBR2) [%],%Inh (TIE1) [%],%Inh (TIE2) [%],%Inh (TLK1) [%],%Inh (TLK2) [%],%Inh (TNIK) [%],%Inh (TNK1) [%],%Inh (TNK2) [%],%Inh (TNNI3K) [%],%Inh (TRKA) [%],%Inh (TRKB) [%],%Inh (TRKC) [%],%Inh (TRPM6) [%],%Inh (TSSK1B) [%],%Inh (TSSK3) [%],%Inh (TTK) [%],%Inh (TXK) [%],%Inh [1] [%]
CCNc1nccc(-c2c(-c3ccc(F)cc3)ncn2C2CCN(C)CC2)n1,0,0,0,100,0,17,0,24,0,0,0,0,0,0,0,0,0,7,0,0
CSc1ccc(NC2=C(c3ccc(Cl)cc3)C(=O)NC2=O)cc1 [SB-317658],20,38,23,42,17,8,18,0,41,0,2,5,0,0,0,3,0,6,23,0
COc1cccc(CC(=O)N2CCc3cc(-c4cn(C)c5ncnc(N)c45)ccc32)c1 [GSK2608899],21,0,6,82,42,15,0,81,0,0,0,75,28,52,0,29,30,0,0,0
Cc1ccc(O)cc1Nc1ccnc2ccc(C(C)(C)C)cc12 [GW856805],0,8,93.2,38,39,0,31,0,69,13,6,37,42,11,21,1,0,17,98.9,54
Cc1ccc(O)cc1Nc1ccnc2cc(-c3ccc(CN4CCCCC4)o3)ccc12 [GW557777],0,47,98,61,57,23,5,24,0,26,20,42,0,0,0,0,0,0,98.3,63
CS(=O)(=O)c1cccc(CNc2nc(Nc3ccc4c(c3)CCC(=O)N4)ncc2C(F)(F)F)c1,0,2,0,57,30,0,0,90.1,73,0,0,98,92.9,73,0,0,0,99.6,0,89
Nc1cccc(-c2ccc3c(N)n[nH]c3c2)c1 [GSK2193613],29,0,0,6,0,3,0,93.2,0,13,0,35,40,19,0,0,8,21,3,13
Cn1cc(-c2ccc3c(c2)CCN3C(=O)Cc2cc(F)cc(F)c2F)c2c(N)ncnc21 [GSK2634140],22,10,0,76,52,3,0,5,8,7,0,36,0,38,8,0,8,0,13,11
COc1cc(Nc2nccc(N3CCC(NC(=O)Nc4ccc5c(c4)OCO5)C3)n2)cc(OC)c1OC (centres unmarked) [GSK1379766],22,22,0,42,0,0,0,0,20,9,0,57,43,73,47,8,9,0,38,38
c1ccc(Oc2ccc(Nc3ccnc4cc(-c5ccc(CN6CCCCC6)o5)ccc34)cc2)nc1 [GW567143],16,0,0,23,0,0,0,14,56,36,1,98.7,18,27,42,6,19,28,0,16
O=C(Nc1n[nH]c2cc(-c3cccs3)ccc12)C1CC1 [SB-731284],0,0,0,0,7,0,0,56,0,0,0,3,0,3,39,0,7,10,0,28
CCn1c(-c2nonc2N)nc2c(-c3ccccc3)ncc(OCCCN)c21.O=C(O)C(F)(F)F.O=C(O)C(F)(F)F [GSK260205],0,76,0,70,41,1,0,85,1,8,16,0,23,26,19,11,24,0,0,88
N#CC1(c2cccc(C(=O)Nc3cccc(Oc4ccc5nc(NC(=O)C6CC6)sc5n4)c3)c2)CC1,9,0,0,73,37,0,0,53,76,0,90.5,0,7,0,12,0,0,9,86,0
Cc1nn2c(=O)cc(N3CCO[C@H](C)C3)nc2n1Cc1cccc(Cl)c1Cl [GSK2373693],20,0,8,15,2,0,0,0,0,10,60,0,7,0,0,21,5,0,0,17
Cl.O=C(Nc1ccc(Oc2ccc3[nH]c(NC(=O)c4ccco4)nc3c2)cc1)Nc1cc(C(F)(F)F)ccc1F [GW683134],36,0,0,100,99.8,0,3,0,56,8,87,98.9,98.3,97.4,1,0,6,0,16,16
COc1cccc2c(-c3ccncc3)c(-c3ccc(F)cc3)nn12 [GW468513],0,65,47,33,0,0,0,69,0,14,6,17,11,0,9,49,21,0,6,25
COC(=O)Nc1nc2cc(Oc3ccc(NC(=O)Nc4cccc(SC)c4)cc3)ccc2[nH]1.Cl [GW697999],3,25,0,96.5,93.2,0,0,0,4,10,81,81,82,90,0,0,11,4,0,10
CN(c1ccc(NC(=O)Nc2cccc(Cl)c2)cc1)c1ccnc(N)n1.Cl [GW830707],4,71,0,86,19,0,5,0,28,3,19,57,45,89,0,3,0,0,0,0
O=C(Nc1c(F)cccc1F)c1cc(C(=O)c2ccccc2F)c[nH]1 [GSK1326180],10,0,6,0,0,0,0,20,8,8,0,27,0,12,0,0,24,6,0,0
